Data on 94 compounds can be found in PubChem BioAssay AID800 (PCMD, 2007).

Among all 220,000 compounds or so, about 650 (0.3%) were called active. The entries come from a sample that favours actives as a whole. Values without a mark were called inactive. Cut-off read from the data, not from the text of the source: active = inhibition above about 40%; inactive = the rest.

Chain of Coagulation factor XII (Homo sapiens) (P00748 20-372 limits assumed): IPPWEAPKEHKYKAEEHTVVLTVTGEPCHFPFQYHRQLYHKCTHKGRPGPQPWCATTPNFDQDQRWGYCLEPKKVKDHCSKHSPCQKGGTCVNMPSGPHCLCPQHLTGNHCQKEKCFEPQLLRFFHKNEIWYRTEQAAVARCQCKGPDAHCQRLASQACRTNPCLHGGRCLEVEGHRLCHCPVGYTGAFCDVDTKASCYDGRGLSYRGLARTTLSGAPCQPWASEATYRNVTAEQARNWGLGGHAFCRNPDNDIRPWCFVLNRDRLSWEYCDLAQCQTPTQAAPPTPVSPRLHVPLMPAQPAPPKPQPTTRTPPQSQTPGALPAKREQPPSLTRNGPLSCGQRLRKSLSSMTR
Chain of Coagulation factor XII (Homo sapiens) (P00748 373-615 limits assumed): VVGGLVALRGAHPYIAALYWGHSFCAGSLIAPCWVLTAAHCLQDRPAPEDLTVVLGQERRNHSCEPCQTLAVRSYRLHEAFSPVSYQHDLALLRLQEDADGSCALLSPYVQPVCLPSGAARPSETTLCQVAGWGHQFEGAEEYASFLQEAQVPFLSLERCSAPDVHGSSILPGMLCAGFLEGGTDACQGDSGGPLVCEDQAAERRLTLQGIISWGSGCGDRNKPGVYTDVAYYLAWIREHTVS

The assay addresses Coagulation factor XII (Homo sapiens) (UniProt P00748). Nature of the assay: human FXIIa protease inhibitors, primary screen, biochemical, 1536-well (AID 800).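 Note: 0% = enzyme with no compound and 100% = blank without enzyme.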 To be noted: purified FXIIa, Boc-QGR-AMC fluorogenic substrate, 2 h; at 5 µM; hits give high values.
`NC(=O)c1nnsc1-c1ccc(-c2snnc2C(N)=O)cc1`: the inhibition was -1.04%.
To `Nc1ccccc1Sc1cc(Cl)nnc1Cl` belongs 12.7%; to `Cc1[nH]n(C)c(=O)c1C(=O)c1c(-c2c(Cl)cccc2Cl)noc1C`, 2.28%.
`COc1ccc(OCC(=O)N2CCN(C(=O)c3cccs3)CC2)cc1`: the inhibition was 0.82%.
For the compound `COC(=O)c1ccc(Oc2nc(Nc3ccc(F)cc3)nc(N3CCCC3)n2)cc1`, the inhibition was -2.89%.
To `O=C(O)C1CCN(C(=O)c2cc(F)cc3c2OCOC3)CC1` belongs 4.37%.
To `Cc1nc(C(=O)NCc2ccccc2)sc1C1(C)CC(c2cccnc2)=NO1` (centres undefined) belongs 6.55%.
To `O=C(Nc1nnc(Cc2ccc(Cl)cc2)s1)c1ccncc1` belongs 2.31%; to `NS(=O)(=O)c1ccc(CCNC(=O)NC2CCCCC2)cc1`, 15%.
Turning to `CN(C)/C=C1\C=C(c2ccccc2)OC1=O`, the inhibition was 49.5% (active).
To `C=CCCN(Cc1ccccc1)S(=O)(=O)c1ccccc1Br` belongs 5.98%; to `COC(=O)c1ccc(Oc2nc(NC(C)C)nc(SC)n2)cc1`, 44% (active); to `Cc1ccc(NC(=O)Nc2cc(-c3ccccc3)nn2C)cc1Cl`, -1.26%.
To `Cc1cc(C)cc(OCC(=O)O/N=C(\N)Cc2ccc([N+](=O)[O-])cc2)c1` belongs 0.85%; to `CC(C)(C)CN1C(=O)C(=O)NC[C@H]1Cc1cccc2ccccc12`, 4.1%; to `Cc1ccc(/C=C/C(=O)O)cc1S(=O)(=O)N1CCC(Cc2ccccc2)CC1`, 6.76%.
For `O=C(NCc1cccnc1)c1cnc2ccccc2n1` the value was 8.13%; for `CN(C)/C=C1/C(=O)Nc2ccccc21`, 8.66%.
For the compound `COc1ccc(CN(C(=O)c2cccs2)c2nccs2)cc1OC`, the inhibition was 14.5%.
For `Nc1nnc(SCC(=O)NC2CCCc3ccccc32)s1` (centres undefined), the inhibition is -2.74%.
As to `COc1cc(NC(=O)c2cncc(-c3ccc(C#N)cc3)c2)cc(C(=O)Nc2cccc(C(F)(F)F)c2)c1`, the inhibition was 3.5%.
For `O=C(O)C(F)(F)C(NCc1ccccc1)c1ccccc1` (centres undefined) the value was 18.5%; for `O=C(CS(=O)(=O)c1cn(Cc2cccc(F)c2)c2ccccc12)N1CCCCC1`, 14.4%.
As to `CC(C)(C)C(=O)NNC(=O)c1ccc(Oc2cc(Cl)cc(Cl)c2)o1`, the inhibition is 8.39%.
As to `CN(C)C(=O)c1coc2nc3ccccc3nc12`, the inhibition is 7.55%.
In the case of `O=C(Nc1ccc(F)cc1)c1cc2c(s1)CCCC2`, the inhibition was 8.77%.
For `S=c1[nH]nc(-c2cc(-c3ccsc3)n[nH]2)n1-c1ccccc1` the value was 4.05%.
For `Cc1ccc(-n2ncc3c2ncn2nc(-c4ccco4)nc32)c(C)c1`, the inhibition is 14.2%.
For `COc1ccc(Nc2ncnc3sc(-c4ccccc4)cc23)c(OC)c1` the value was 4.94%; for `CC(C)C(=O)N1CCC2(CC1)Oc1ccc(F)cc1C(=O)C21CC(c2ccccc2)=NO1` (centres undefined), 8.49%; for `C/C=N/N(c1ccccc1)c1ccccc1`, 4.81%.
To `Cn1c(S(=O)(=O)O)nc2ccccc21` belongs -0.32%; to `COCCCn1c(-c2cccs2)nc2nc3ccccc3nc21`, -19.8%; to `CCOc1cc(CO)ccc1OCC(=O)N1CCCCC1`, 52.6% (active).
For `O=c1[nH]c(CSc2ccccc2)nc2c1oc1ccccc12` the value was 7.45%; for `CCOC(=O)COc1nc(C)cc(C(F)(F)F)c1C#N`, -0.55%; for `COC(C[C@@H](O)[C@H](C)[C@H](O)COCc1ccccc1)OC`, 4.52%.
Turning to `CCCCN1Cc2c(nc3cc(-c4ccccc4)[nH]n3c2=O)C1=O`, the inhibition is -5.1%.
For `O=[N+]([O-])c1cc(Cl)cc(/C=N/NC(=S)Nc2cc(S(=O)(=O)N3CCOCC3)ccc2Cl)c1O` the value was 6.23%; for `CCCCCCNS(=O)(=O)c1ccccc1Br`, 9.21%.
For `COc1ccc2[nH]c(C(=O)Nc3ccccc3Cl)cc2c1` the value was 6.03%; for `CCOC(=O)C(=CNNc1ccsc1C(=O)OC)C(=O)OCC`, 8.52%; for `C/C=C(/C)C(=O)O[C@@H]1c2cc3c(c4c2[C@@]2(CO4)C(=O)C(OC)=C(OC)C=C2C[C@@H](C)[C@H]1C)OCO3`, 12.9%.
For `Cc1onc(-c2ccc(Cl)cc2)c1-c1ccnn1S(=O)(=O)c1ccc(Cl)cc1` the value was 3.87%; for `O=[N+]([O-])c1ccc2nc(-c3ccccn3)[nH]c2c1`, 5.76%; for `CCN(CC)C(=O)CC(c1ccc2c(c1)OCO2)c1c(OC)cc(OC)c2c(-c3ccccc3)cc(=O)oc12` (centres undefined), -2.49%.
As for `Cc1ccc(SCc2c(C(=O)N/N=C/C3CC=CCC3)nnn2-c2nonc2N)cc1` (centres undefined), the inhibition was 9.39%.
To `Cc1cc(N)n(-c2ccc(S(=O)(=O)N3CCCC3)cc2[N+](=O)[O-])n1` belongs 3.82%; to `CCOC(=O)c1cnc(COc2ccccc2Cl)[nH]c1=O`, 3.67%.
For `COP1(=O)C[C@@H](O)[C@@H](O)[C@@H](COCc2ccccc2)O1` (some centres undefined) the value was 5.94%.
Take `COc1ccc(SCCN2CCN(CC(C)C)CCC2=O)cc1`: the inhibition is 7.64%.
For `C/C(=N/Nc1nc(-c2ccccc2)c(CC(=O)O)s1)c1ccccc1` the value was 10.1%; for `CN(C)S(=O)(=O)c1ccc(NC(=O)COC(=O)Cn2[nH]c(=O)c3ccccc3c2=O)cc1`, -3.32%; for `C=C(C)C(=O)O[C@H]1C/C(C)=C\C(=O)/C=C(\C)[C@H](O)[C@@H]2OC(=O)C(=C)[C@@H]21`, 8.34%.
For `CNC(=O)c1cccc2nc3ccccc3nc12` the value was 6.68%; for `COc1ccc2c(c1)c1ncn(Cc3ccccn3)c(=O)c1n2C`, -1.96%; for `COc1ccccc1-c1c(C#N)c(N)nc2c1CCC2`, -2.02%.
For `CC(C)=CCC/C(C)=C/C(=O)O` the value was 4.62%.
For the compound `C=CCn1c(=S)sc2c(=O)[nH]c(C)nc21`, the inhibition was 1.68%.
For `Brc1ccc(-c2nn[nH]n2)cc1` the value was 12.5%; for `Cc1ccc(NNC(=O)C2CCC2)cc1C`, 10.5%; for `O=C(NNC(=S)NC1CC2CCC1C2)c1ccc(Cl)cc1` (centres undefined), 7.4%.
To `Cc1cc(Cl)ccc1NNC(=O)c1snnc1C` belongs 7.13%.
Take `CCCc1ccc(C(=O)[C@@H]2[C@@H](C(C)=O)N3c4ccc(F)cc4C=C[C@@H]3[C@@]23C(=O)Nc2ccccc23)cc1`: the inhibition is 8.48%.
For `Cc1cc(=O)[nH]c(S)c1C#N` the value was -0.28%; for `Cc1c(C#N)c2ncn(CC#N)c(=O)c2n1-c1ccccc1`, 7.67%.
For `CCOC(=O)c1c(C)oc(C)c(C(=O)OCC)c1=O` the value was 8.51%; for `CCOC(=O)c1c(NC(=S)NC(=O)c2ccco2)sc2c1CCCC2`, 23.9%.
To `Cc1ccc(S(=O)(=O)N2CCN(C(=O)COC(=O)c3c(C)noc3C)CC2)c(C)c1` belongs 7.88%; to `Cc1ccc(-n2ncc3c(=O)[nH]cnc32)c(C)c1`, 54% (active).
As to `O=C(c1ccc(Cl)cc1)N1N=C(c2ccccn2)CC1(O)C(F)(F)F` (centres undefined), the inhibition was 8.52%.
To `c1ccc(-c2cc(N3CCCCC3)c3ccccc3n2)cc1` belongs 16%.
To `Cc1cc(C)c(NC(=O)CN2C(=O)NC(Cc3ccccc3)C2=O)c(C)c1` (centres undefined) belongs 0.73%; to `CC1Cc2ccccc2N1S(=O)(=O)c1ccc(Cl)nc1` (centres undefined), 1.69%; to `COc1cccc(Nc2nnc(SCC(=O)N3CC(=O)Nc4ccccc43)s2)c1`, 5.5%.
To `CCc1ccc(S(=O)(=O)NCC(O)COc2ccc(OC)cc2)cc1` (centres undefined) belongs 6.59%; to `Nc1ccccc1C(=O)NC1CCCCNC1=O` (centres undefined), 3.81%; to `CCOc1c(Nc2cccc(Cl)c2)c(=O)c1=O`, 8.16%.
For the compound `Oc1[nH]c2ccc(Br)cc2c1N=Nc1nn[nH]n1`, the inhibition was 12.3%.
To `COC(=O)[C@H](Cc1ccccc1)NC(=O)Nc1ccc(OC)cc1` belongs 4.58%; to `COc1ccc(CCNC(=O)CCn2c(=O)oc3ccccc32)cc1OC`, 7.51%.
For `O=C(N/N=C/c1cccc2cccnc12)[C@H]1C[C@@H]1c1ccccc1` the value was 8.29%; for `O=C(NC1CCN(Cc2ccccc2)CC1)c1ccc(Oc2cc(Cl)cc(Cl)c2)o1`, 6.33%; for `COc1ccc(C2/C=C\CN(S(=O)(=O)c3cccs3)CC(=O)N2Cc2ccc(F)cc2)cc1` (centres undefined), 9.45%.
To `Nc1nc(Sc2ncccc2[N+](=O)[O-])n[nH]1` belongs 7.38%; to `CCOC(=O)c1nnn2c1nc(N1CCN(c3ccccc3)CC1)c1ccccc12`, 5.24%; to `O=C(O)C1=C[C@H](c2cccs2)C[C@H](OCCCCO)O1`, 7.11%.
Regarding `Cc1ccccc1NC(=O)Nc1ccccc1N1CCCCC1`, the inhibition is 5.71%.
For `CCOc1cc(CN2CCN(C(=O)CC(C)C)CC2)ccc1OC` the value was -3.42%.
For `CCc1nnc(NC(=O)CCC(=O)NCc2ccccc2OC)s1`, the inhibition is 15%.
To `COc1ccc(CCNC(=O)CCn2c(=O)c3ccccc3n(CC(=O)NCC3CCCO3)c2=O)cc1OC` (centres undefined) belongs 40% (active); to `S=c1[nH]c2ccccc2c2ccccc12`, 2.88%; to `O=c1c2ccccc2cnn1Cc1n[nH]c(=S)n1-c1ccccc1F`, 4.28%.
With `Cc1ccccc1Nc1c(-c2ccccc2)nc2ncccn12`, the inhibition was 5.54%.

By inhibition is commonly meant the drop in the measured response relative to a control, in per cent.
